Source: PubChem BioAssay (National Center for Advancing Translational Sciences (NCATS))
TRPML1 agonist: human mucolipin-1 channel agonism. Q9GZU1. TRPML1-expressing cells, Ca2+ dye fluorescence, FDSS. activation, % (concentration not given with the values). 0.12% of 410,000 active. AID 624414; in the data active = activation above about 50%; inconclusive = mostly about 30% to 49%; also: 0% is about no effect
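Agonist activity was taken from a 110 s kinetic Ca2+ dye read on the FDSS after pinning compounds onto TRPML1-DL cells. The cells were seeded at 1,500/well with Tet inducer, incubated about 16 h, then dye-loaded at room temperature.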
TRPML1 inh: human mucolipin-1 channel inhibition; TRPML1-inducible cells, Ca2+ dye fluorescence, FDSS; stronger effect = lower value; inhibition of EC80 agonist-evoked calcium signal; 0.02% of 390,000 active; Q9GZU1; activity change, negative = inhibition, % (no concentration beside the values); in the data active = activity change below about -50%; inconclusive = between about -30% and that limit;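 also: stimulus is agonist 54-4 at its EC80 concentration; % is scaled to controls: 0 for no effect and ±100 for the full control effect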
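Tet-induced TRPML1-DL cells loaded with Ca8 no-wash calcium dye were read kinetically on FDSS. Compound addition was followed by EC80 agonist 54-4 (4 uM final); inhibition was read over 110 s.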
GLP1R ag: GLP-1 receptor (human) agonism; HEK293 GLP-1R CRE-luciferase, luminescence, 4-6 h; cells express a hypersensitive GLP-1R form; Potency, µM (doses to about 45.6 µM), without a hit: at the highest dose activation, hits mostly activators; 0.007% of 380,000 active; also: potency is read from the fitted curve at half-maximal effect; % of control where 0% means no effect
Target sequence (P43220 whole entry, looked up): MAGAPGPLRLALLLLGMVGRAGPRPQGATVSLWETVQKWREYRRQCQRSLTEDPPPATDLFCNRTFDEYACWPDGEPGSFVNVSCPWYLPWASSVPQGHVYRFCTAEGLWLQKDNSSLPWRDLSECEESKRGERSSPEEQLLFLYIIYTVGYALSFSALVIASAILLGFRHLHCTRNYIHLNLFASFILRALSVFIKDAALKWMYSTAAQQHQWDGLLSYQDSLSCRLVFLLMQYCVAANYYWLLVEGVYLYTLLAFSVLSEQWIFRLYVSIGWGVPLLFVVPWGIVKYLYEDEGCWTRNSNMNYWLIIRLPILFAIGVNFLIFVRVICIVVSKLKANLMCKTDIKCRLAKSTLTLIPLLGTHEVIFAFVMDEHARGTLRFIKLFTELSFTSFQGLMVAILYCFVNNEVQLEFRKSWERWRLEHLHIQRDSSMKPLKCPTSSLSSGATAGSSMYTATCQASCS
GLP1R cytotox: cytotoxicity in counter-screen for GLP-1R inverse agonists | Potency, µM (series often up to 38.3 µM), for inactives: at the top dose activity change, negative = inhibition, hits mostly inhibitors | HEK293 cAMP-luciferase reporter cells, luminescence, 24 h | 0.13% of 410,000 active | AID 624418;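 also: loss of luciferase light is scored as toxicity; potency is read from the fitted curve at half-maximal effect; % is scaled to controls: 0 for no effect and ±100 for the full control effect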
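Compound-treated cells are incubated 24 hr at 37 deg C under 5% CO2 after a 12 hour attachment period, then luciferase detection reagent is added and luminescence is measured following 12 min at room temperature; lowered signal indicates toxicity.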
GLP1R inv ag: acts as inverse agonist at human GLP-1 receptor; P43220; HEK293 GLP-1R CRE-luciferase, luminescence, 24 h; GLP-1R form is constitutively active; Potency, µM (top dose mostly 38.3 µM), inactives show at the top dose activity change, negative = inhibition, usual class: inhibitors; 1.6% of 410,000 active; AID 624417; also: potency is read from the fitted curve at half-maximal effect; % is scaled to controls: 0 for no effect and ±100 for the full control effect; nearly all actives have a fitted effect of over 55% in size
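Luminescence readout: a drop in cAMP-driven luciferase signal flags inverse agonism at a constitutively active GLP-1R stably expressed in HEK293. Compound exposure lasted 24 hr at 37 deg C, 5% CO2.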
Starred values were filed as active, the others as inactive; ? = inconclusive; . = no result given; ! = not confirmed by another sample. Shown are actives, neighbours in structure and some others; about 1.8% of the full set was active somewhere. Unless noted, calls follow the shape of the dose curve; as a rule, active = well fitted curve in the direction sought with a large enough effect; inconclusive = small, poorly fitted or top-dose-only effect, or another doubt; inactive = no such curve, though single readings can be large; an effect the other way counts as inactive or inconclusive.

SMILES	TRPML1 agonist	TRPML1 inh	GLP1R ag	GLP1R cytotox	GLP1R inv ag
CCOC(=O)c1ccc(NC(=S)N(CCCN2CCCCC2)Cc2ccco2)cc1	1	-5	?	?	11µM*
C[C@H]1CN([C@@H](C)CO)C(=O)Cc2cc(NC(=O)C3CC3)ccc2O[C@H]1CN(C)Cc1ccc(Oc2ccccc2)cc1	0	-4	-3%	-8%	10µM*
CCOc1ccc(C2c3c(-c4ccc(C)cc4)n[nH]c3C(=O)N2c2ccc(Cl)cc2)cc1 (configuration not stated)	1	-12	-9%	?	10µM*
O=S(=O)(c1cccc(C(F)(F)F)c1)N1CCC(c2cc(-c3cccc4ccccc34)n[nH]2)CC1	2	32	2%	-3%	8.9µM*
COc1ccc(CNC(=O)C(c2ccc(C)o2)N(C(=O)c2csnn2)c2ccc(C(C)C)cc2)cc1 (configuration not stated)	2	13	-3%	-7%	10µM*
COC(=O)C(c1ccccc1)C(C(=O)OC)c1ccccc1 (configuration not stated)	0	-6	-5%	-9%	-9%
COC(=O)c1c(C)oc2ccc(N(C(=O)c3ccncc3)S(=O)(=O)c3ccc(OC)cc3)cc12	1	-25	.	?	?
c1ccc(CN2CCN(CCOCCOc3cccc4ccccc34)CC2)cc1	0	-2	0%	?	7.9µM*
Cc1ccc(C)c(-c2nnc(NC(=O)c3ccc4c(c3)OCCO4)o2)c1	0	8	.	-12%	-20%
C(=C\c1ccccc1)/C=N/N1CCN(c2ccccn2)CC1	3	-12	8%	-2%	3.5µM*
Cc1ccc(N2C(=O)C(CN3CCCCC3)C2c2ccccc2)cc1 (configuration not stated)	0	32	7%	14%	?
CCOC(=O)N1CCc2c(sc3c2c(=O)n(-c2ccc(CC)cc2)c(=O)n3Cc2ccc(F)cc2Cl)C1	0	-14	.	0%	7%
Cc1ncoc1C(=O)NC1CCCc2c1cnn2-c1cc(F)cc(F)c1 (configuration not stated)	-1	1	7%	-8%	0%
Cc1cccc(-c2noc(CN(C3CCCCC3)S(=O)(=O)c3ccc(F)cc3)n2)c1	0	18	.	3%	2%
Cc1cc(N2CCCCC2)nc(NCc2ccccc2)n1	?	7	-4%	?	?
COc1ccccc1NC(=O)c1sc(-c2ccc(Cl)cc2)cc1N	0	6	.	37%	-8%
O=S1(=O)c2ccccc2OC(COCc2ccccc2)CN1Cc1ccccc1 (configuration not stated)	-1	43	-2%	6%	?
O=C(c1ccc(Cl)c(Cl)c1)N1CCC(=O)N(C(COCc2ccc(Cl)cc2)Cc2ccccc2)CC1 (configuration not stated)	2	64	0%	16%	10µM*
COC(=O)c1ccc(CCc2cc(O)ccc2O)cc1	0	1	-2%	10µM*	?
CCN(CC)CCCNC(=O)CSc1nc(-c2ccc(OC)cc2)cc(C(F)(F)F)n1	0	3	.	0%	?
O=C(NC(NC(=S)Nc1ccccc1)C(Cl)(Cl)Cl)c1cccc(Cl)c1 (configuration not stated)	2	-13	-15%	?	7.9µM*
CCN(CC)C(=S)NC(=O)c1ccc(F)cc1	2	-21	7%	3.5µM*	?
CCOC(=O)C1=CN(Cc2cccc(F)c2)S(=O)(=O)NC1c1ccc(Br)cc1F (configuration not stated)	1	-9	1%	1%	10µM*
CC(NC(=O)c1ccco1)c1nc(-c2ccc(C(C)(C)C)cc2)no1 (configuration not stated)	1	3	19%	-21%	10µM*
CCCCNc1nc(Oc2ccc(=O)n(-c3ccccc3)n2)nc(N(C)C)n1	2	2	.	-1%	12%
SMILES	TRPML1 agonist	TRPML1 inh	GLP1R ag	GLP1R cytotox	GLP1R inv ag
COCCNC(=O)c1ccc(CN2CCC(Cc3ccccc3)CC2)cc1	0	0	-5%	20%	-18%
Cc1ccc(Oc2c(C(N)=O)cc([N+](=O)[O-])cc2[N+](=O)[O-])cc1	0	-21	-35%	?	11µM*
Oc1ccc(CN2CCC(Cc3ccccc3)CC2)c2cccnc12	0	18	-1%	?	?
O=C1/C(=C/c2cccc([N+](=O)[O-])c2)CCc2ccccc21	0	-1	-19%	-1%	-17%
COc1ccc(S(=O)(=O)N2c3ccccc3OCC2C)cc1 (configuration not stated)	1	3	25%	-21%	?
Clc1ccc2c(c1)-c1ccccc1C1=NCCN12	0	3	-11%	?	4µM*
CCn1c(=O)c2c(nc3n2CCN3c2ccc(OC)cc2)n(C)c1=O	-1	1	.	-11%	25%
O=C1c2ccccc2NC(c2cn[nH]c2-c2ccc(Cl)cc2)N1O (configuration not stated)	0	11	5%	-27%	?
COc1c(OC(C)=O)ccc(/C=C/c2ccc3cccc(OCc4ccccc4)c3n2)c1[N+](=O)[O-]	-1	-10	-13%	?	5µM*
COc1cccc(CN(C)CC(O)COc2cc(Cl)ccc2Cl)c1 (configuration not stated)	1	10	0%	-4%	10µM*
CCCN(C(=O)c1cc2c(s1)-c1ccccc1OC2)c1ccccc1F	3	65	11%	-1%	?
CCN(CC)C(=O)c1sc2c(c1C)c(=O)n(Cc1ccccc1)c(=O)n2Cc1ccccc1C	2	59	.	-12%	11µM*
O=C(C1CCCCC1)N(Cc1cccnc1)c1nc2c(F)cccc2s1	0	-1	.	-4%	8.9µM*
CCOc1ccc(-c2nnc(-c3ccccc3)o2)cc1	1	4	-13%	-3%	5µM*
NC(=O)[C@@H]1CC2(CC(c3cccc(NC(=O)CC(c4ccccc4)c4ccccc4)c3)=NO2)CN1C(=O)COc1ccc(Cl)cc1 (some centres not stated)	0	0	2%	-21%	11µM*
CCc1cccc(NC(c2nnc(-c3ccccc3)o2)c2ccc(F)cc2Cl)c1 (configuration not stated)	2	-14	.	2%	6.3µM*
C/C=C/C(=O)[C@@H](C)[C@@H](/C=C/C[Si](C)(C)C)C(C)C	1	20	.	.	.
C/C=C(/C)C(=O)OC(C)(C)[C@@H]1Cc2c(ccc3ccc(=O)oc23)O1	1	2	15%	18%	?
COC(=O)c1ccc(CSc2ccccc2NC(=S)Nc2cccc(SC)c2)o1	-1	11	14%	-17%	13µM*
N#C/C(=C\c1ccc(-c2ccc([N+](=O)[O-])cc2)o1)C(=O)Nc1nc(-c2cccs2)cs1	0	-101*	-2%	-6%	53%
COc1ccc(NC(=O)CN2C(=O)C(c3ccc(C)cc3)=NC23CCCCCC3)cc1Cl	1	-17	.	-7%	11µM*
COc1ccc(NC(=O)CC2C(=O)N(C)C(=S)N2Cc2cccs2)cc1 (configuration not stated)	-1	-10	4%	2%	?
O=C(Nc1ccccc1)Nc1cccc2cccnc12	1	5	1%	-13%	10µM*
S=C(Nc1cccc(Cl)c1)N(CCCN1CCCC1)Cc1cccn1Cc1ccc(Cl)cc1	0	20	-2%	?	?
CCCCc1ccc(CC(=O)NO)cc1	-1	.	.	.	.
CCOc1ccc(OCCNC(=O)c2cc(C3CC3)nc3c2cnn3C(C)C)cc1	3	21	1%	-10%	8.9µM*
